Results on 96 compounds are retold here after ChEMBL document CHEMBL3988442, “University of Dundee, Small-Polar-MMV Screening Library” (2021).

Screen size: about 48,000 compounds; about 13,000 (27%) showed an effect of 50% or more. The list shows a part of the results.

For the assay, the system named is Wolbachia pipientis. Put plainly: Anti-Wolbachia Cell-Based Screen. It counts as functional. On the set-up: scale not given: in the data most compounds retested in dose-response had high values. Particulars: 5 µM.
As for `CCN(CC)[C@@H]1CN(Cc2nccn2C)[C@@H]2CCCO[C@H]12.O=C(O)C(F)(F)F.O=C(O)C(F)(F)F.O=C(O)C(F)(F)F`, the “Percent Effect” value came out at -9.914%.
Consider `CCCN1CCC(NC(=O)NCCc2nc(CC)c(C)s2)CC1`, for which the “Percent Effect” value is 16.1%.
Turning to `Cc1ccc2c(c1)CN(C(=O)c1ccncc1)C(CN(C)C)CO2.Cl` (stereo unspecified), the “Percent Effect” value is 112.6%.
For `CSc1ccc(CN(C(=O)c2cc[nH]n2)C2CC2)cc1`, the “Percent Effect” value amounted to -13.27%.
For `Cn1ccc(C(=O)N2CCN(c3nccs3)CC2)cc1=O`, the “Percent Effect” value was 97.2%.
In the case of `COCCNC(=O)c1ccc2ccc(N(C)CC3CC3)n2c1`, the “Percent Effect” value is listed as 103.1%.
In the case of `CCc1ccc2nc(C)cc(C(=O)N[C@@H]3CCCNC3)c2c1`, the “Percent Effect” value is given as -27.02%.
For `COCCN1C(=O)CO[C@H]2CN(Cc3ccccc3Cl)C[C@@H]21`, the “Percent Effect” value stood at 128.8%.
Regarding `Cc1cc(F)ccc1-n1cc(O)c(C(N)=O)n1`, the “Percent Effect” value worked out at 117.5%.
In the case of `CN(C)C(=O)C1CCCN1c1ccnc2ccsc12` (stereo unspecified), the “Percent Effect” value is on record as -11.69%.
As for `CCc1ncnc2c1CCN(C(=O)c1ccncc1F)CC2.O=C(O)C(F)(F)F`, the figure is 6.56%.
With `CCOc1ccccc1CSc1nnc(CC2CCS(=O)(=O)C2)n1C` (stereo unspecified), the “Percent Effect” value turned out to be 3.399%.
Consider `Fc1cnc(N2C[C@@H]3COC[C@]3(COc3ccccn3)C2)nc1.O=C(O)C(F)(F)F.O=C(O)C(F)(F)F`, for which the “Percent Effect” value was 104.4%.
In the case of `Cn1cccc1C(=O)NCc1cn2c(n1)CN(C(=O)c1ccsc1)CC2` it was 7.383%; in that of `CCc1noc(C(C)N2CCOCC2)n1` (stereo unspecified), 1.305%.
Regarding `CC(C)(C)c1cc2ncn(CCCN3CCCCC3CO)c(=O)c2s1` (stereo unspecified), the “Percent Effect” value was determined as 91.32%.
With `CN1[C@@H](CCC(=O)NCc2ccc(F)cc2)CNC(=O)[C@H]2NCC[C@H]21`, the “Percent Effect” value is on record as 3.15%.
As for `Cc1nc(CCCN2CCOCC2)n(Cc2ccc(F)cc2)n1`, the “Percent Effect” value is -6.384%.
`O=C(NCC1(O)CCC1)c1c(O)cc(Cl)cc1Cl`: the “Percent Effect” value is listed as 97.98%.
Turning to `COc1cccc(C(=O)N2C[C@@H](CN(C)CCO)[C@@H](CO)C2)c1C`, the “Percent Effect” value was -4.304%.
Regarding `O=C1NC[C@@]2(C(=O)O)CN(Cc3cccc(C(F)(F)F)c3)C[C@@H]12`, the “Percent Effect” value is reported as -16.76%.
On to `CC(C)C(C)N(C(=O)Cn1nc2n(c1=O)CCCCC2)C1CC1` (stereo unspecified), for which the “Percent Effect” value came out at 119.1%.
Take `O=S(=O)(CCN1CCOC(Cn2cccn2)C1)c1ccccc1` (stereo unspecified): the “Percent Effect” value was found to be -8.739%.
In the case of `CCC(=O)NC1CCCN(Cn2nc(C(C)(C)C)ccc2=O)C1` (stereo unspecified), the “Percent Effect” value is recorded as -0.4021%.
On to `COc1ccc(NC(=O)CN2CCS(=O)(=O)CC2)cn1`, for which the “Percent Effect” value is -4.778%.
In the case of `COCCCN1CC2(CCN(C(=O)c3ncc(F)cc3F)CC2)CC1=O` it was 74.04%.
As for `CC(Cc1cccc(F)c1)C(=O)NS(=O)(=O)c1ccc(F)cc1` (stereo unspecified), the figure is -6.109%.
For `Cc1cccc(NC(=O)N2CCCn3cnc(CN(C)C(C)C)c3C2)c1.O=C(O)C(F)(F)F`, the “Percent Effect” value is reported as 110.9%.
On to `Cc1nc(CN2C[C@H]3C[C@H](C(=O)NCC4CC4)N(C)[C@H]3C2)cs1.O=C(O)C(F)(F)F.O=C(O)C(F)(F)F.O=C(O)C(F)(F)F`, for which the “Percent Effect” value amounted to 116.2%.
For `CNC(=O)NC(=O)C(C)N1CCN(C2CCCC2)CC1` (stereo unspecified), the “Percent Effect” value was -18%.
As for `COc1cccc(OCC2CCCN(C(=O)Cc3cccc(O)c3)C2)c1` (stereo unspecified), the “Percent Effect” value is -41.73%.
In the case of `CCC(CNC(=O)c1ccc(Br)o1)N1CCc2ccccc2C1` (stereo unspecified) it was -5.246%; in that of `Cc1nsc(NC(=O)N2CCCC2C)n1` (stereo unspecified), -6.715%.
`CC(Nc1ncnc2sccc12)c1cnn(C)c1` (stereo unspecified): the “Percent Effect” value is given as -17.23%.
Take `CC(=O)Nc1ncc(-c2ccc(C)cc2)[nH]1`: the “Percent Effect” value is listed as -15.96%.
Regarding `Cc1csc(N2CCN(C(=O)c3cc(Cl)c[nH]3)CC2)n1`, the “Percent Effect” value turned out to be -16.71%.
As to `OC(CNC1CCSCC1)c1cccc(OCc2ccccc2)c1` (stereo unspecified), the “Percent Effect” value stood at 91.01%.
Regarding `CC(C)NC(=O)CNC(C)COc1ccccc1` (stereo unspecified), the “Percent Effect” value is 2.359%.
As for `O=C(O)c1cccc(CN2CCCC(Cc3ccn[nH]3)C2)c1` (stereo unspecified), the figure is 127.8%; as for `FC(F)(F)c1ccc2[nH]c([C@H]3CCNC3)nc2c1`, -0.9457%.
`O=C(CCN1CCCCO1)NCCSc1cnn[nH]1`: the “Percent Effect” value is reported as -10.06%.
As for `CCCN(C(=O)c1cccnc1)c1nc2c(s1)CCc1c-2cnn1C`, the “Percent Effect” value is listed as 53.11%.
With `CC(C)(C)c1cnc(CNCC2CCCN2c2cccnn2)o1` (stereo unspecified), the “Percent Effect” value was 10.11%.
On to `Cc1cnn(Cc2cc(F)ccc2F)c1NC(=O)C1CCOCC1`, for which the “Percent Effect” value is reported as -4.081%.
In the case of `O=S(=O)(NCC1CCN(c2ccccn2)CC1)c1ccccc1F`, the “Percent Effect” value is reported as -4.881%.
As for `O=C(O)C(F)(F)F.O=C(O)C(F)(F)F.O=C(O)C(F)(F)F.c1ccc(Cn2cc3c(n2)C(CNCc2ccco2)OCC3)nc1` (stereo unspecified), the figure is -0.4855%.
On to `CNC(=O)c1noc(Cn2ncc3ccccc3c2=O)n1`, for which the “Percent Effect” value turned out to be -3.773%.
`COC(=O)C(NC(=O)COC1CCCC1)c1cc(F)ccc1F` (stereo unspecified): the “Percent Effect” value was 0.6159%.
As for `CC(C)c1ccc(OCCC(=O)N2CCC(CC(N)=O)CC2)cc1`, the “Percent Effect” value is given as -11.97%.
As for `CCOc1ccccc1NC(=O)NCC(C)(O)CCSC` (stereo unspecified), the “Percent Effect” value is listed as -5.529%.
Consider `CC(C)c1ncc2c(n1)CN(Cc1ccc3c(c1)OCCO3)CC2`, for which the “Percent Effect” value stood at -34.65%.
`O=C1N(c2ccc(Br)cc2)Cc2n[nH]c(=O)n21`: the “Percent Effect” value is -3.118%.
For `OC(CN1CCC(c2ccn[nH]2)CC1)c1cccc(C(F)(F)F)c1` (stereo unspecified), the “Percent Effect” value is 117.8%.
Regarding `CCN(C)c1ncnc2c1CCN(C(=O)N1CCOCC1)CC2`, the “Percent Effect” value is recorded as -3.195%.
For the compound `Cc1nnc(C(C)Nc2cccc(COCCOC(C)C)c2)o1` (stereo unspecified), the “Percent Effect” value is reported as -13.05%.
Regarding `CS(=O)(=O)CCCN1CCOC2(CCc3ccccc32)C1` (stereo unspecified), the “Percent Effect” value is reported as -1.468%.
In the case of `N#Cc1ccnc(N2CCN(CC(O)c3ccccc3Cl)CC2)c1` (stereo unspecified) it was -8.703%; in that of `O=C(NCc1nnc2n1CCC2)N1CCC2(CCCCC2)CC1`, 10.88%.
As for `CS(=O)(=O)NC1CCCN(Cc2ccc(OCc3ccccn3)cc2)C1` (stereo unspecified), the figure is 2.735%.
In the case of `CC(NCCN1CCC(N(C)C)CC1)c1ccc(F)cc1N(C)C` (stereo unspecified) it was -1.854%; in that of `O=C(c1ccnnc1)N1C[C@H](Oc2cccnc2)[C@H]2OCCC[C@H]21`, -6.406%.
With `CCOc1ccccc1NC(C)C(=O)N(C)Cc1cccc(F)c1` (stereo unspecified), the “Percent Effect” value is reported as 13.58%.
On to `CCCNS(=O)(=O)c1ccc(C(=O)NC(CC)c2cnn(C)c2)cc1` (stereo unspecified), for which the “Percent Effect” value is -2.749%.
As for `Cc1cc(C(=O)N2CCc3nc(N4CCOCC4)nc(C)c3C2)c(C)o1.O=CO`, the “Percent Effect” value came out at 94.45%.
With `COCCN1C[C@H]2[C@@H](C1)N(Cc1ccc(C)o1)CC[C@H]2OC`, the “Percent Effect” value is on record as 6.788%.
Turning to `CCOC(=O)C1CC2(CCOCC2)N2CCC(=O)N12` (stereo unspecified), the “Percent Effect” value is reported as 102.8%.
Take `C[C@@H]1CN(S(=O)(=O)c2ccc(F)cc2Cl)C[C@]1(C)O`: the “Percent Effect” value turned out to be 2.252%.
Take `Cc1cc(C)n(CC2CCCCN2CCCS(N)(=O)=O)n1` (stereo unspecified): the “Percent Effect” value was determined as 6.399%.
In the case of `CCc1nc(C2CCCN(C(=O)c3cccc(Cl)c3)C2)no1` (stereo unspecified), the “Percent Effect” value is on record as 126.3%.
In the case of `Cc1[nH]nc2ncc(C(=O)N3CCN(CC(O)C(C)(C)C)CC3)cc12` (stereo unspecified) it was -16.51%.
On to `Cc1ncc2c(n1)CN(CC(=O)N1CCc3sccc3C1)CC2`, for which the “Percent Effect” value was found to be -8.865%.
For `CCNC(=O)C1CCN(c2cc(-c3ccccc3)nc3ccnn23)C1` (stereo unspecified), the “Percent Effect” value is 11.77%.
Turning to `O=C(O)C(F)(F)F.O=C(O)C(F)(F)F.O=C(O)C(F)(F)F.c1coc(CN2CCOC3(COCCN(Cc4ccncc4)C3)C2)c1` (stereo unspecified), the “Percent Effect” value is on record as -11.91%.
With `COCc1noc(-c2ccc(N(C)Cc3ncccc3C)nc2)n1`, the “Percent Effect” value is recorded as 79.04%.
In the case of `CCCC(C)Sc1nnnn1C1CCOCC1` (stereo unspecified), the “Percent Effect” value came out at -26.91%.
With `O=C(NCCC(O)c1ccco1)c1ccccc1Br` (stereo unspecified), the “Percent Effect” value was 14.27%.
For `COc1ccccc1CC1CCCN(C(=O)c2cc[nH]n2)C1` (stereo unspecified), the “Percent Effect” value is 10.34%.
Turning to `Cc1cc(CN(C)C(=O)c2ccc(Cl)c(S(C)(=O)=O)c2)no1`, the “Percent Effect” value was -0.7928%.
In the case of `Cc1cncc(C2CCCN2CCO)n1` (stereo unspecified) it was 153.6%; in that of `COc1ccc(C(C)(C)C(=O)NCc2n[nH]c(=O)[nH]2)cc1`, -12.5%.
Regarding `CCOCC1CN(C(=O)c2cccnc2)Cc2cnn(C)c21` (stereo unspecified), the “Percent Effect” value is given as 105%.
In the case of `Cc1noc(C2CCCN(C(=O)c3cccc(Cl)c3)C2)n1` (stereo unspecified) it was -10.95%.
`N#Cc1cccc(C(=O)N2CC(c3nc(-c4cccnc4)no3)C2)c1`: the “Percent Effect” value worked out at 18.62%.
Regarding `COc1ccccc1CCN[C@@H]1c2ccccc2C2(CCNCC2)[C@H]1O`, the “Percent Effect” value was -1.43%.
As for `Cc1cc(NC(=O)NCc2ccccn2)n(C)n1`, the figure is 11.39%.
In the case of `CCOc1ccc(CN(C)C(=O)c2nc(N3CCCC3)ncc2Cl)cc1`, the “Percent Effect” value is 16.2%.
Consider `c1coc(-c2[nH]c3ncccc3c2CN2CCCOCC2)c1`, for which the “Percent Effect” value was 122.9%.
On to `CN1CCOC(CNCc2nc(-c3ccco3)no2)C1` (stereo unspecified), for which the “Percent Effect” value is on record as -7.293%.
`Cc1cc(N(C)C)nc(C2(C)CCCNC2)n1` (stereo unspecified): the “Percent Effect” value is listed as 102.5%.
For `CN1C(=O)C2(CCN(C(=O)c3ccccc3)CC2)c2cccc(F)c21.Cl`, the “Percent Effect” value was 2.069%.
For `CC(C)c1noc(CN2CCN(C(=O)c3cc(Cl)ccc3F)CC2)n1`, the “Percent Effect” value is given as 113.5%.
With `COCCC(=O)N1CCOCC2(CCN(Cc3cccs3)C2)C1.O=C(O)C(F)(F)F` (stereo unspecified), the “Percent Effect” value amounted to 93.92%.
Take `CN(C)CCn1ccnc1C1CCN(C(=O)CCC(F)(F)F)CC1`: the “Percent Effect” value is on record as -12.98%.
Regarding `CCCC(O)CN1CCC(=O)N(CCOC)Cc2ccccc21` (stereo unspecified), the “Percent Effect” value came out at 121.9%.
For the compound `CN(Cc1cscn1)C1CCCN(Cc2noc(C3CC3)n2)C1` (stereo unspecified), the “Percent Effect” value was 3.354%.
Regarding `CCc1nc(C)sc1CN1CC[C@@](O)(C2CC2)[C@H](C)C1`, the “Percent Effect” value is reported as 90.8%.
